Assay results reported in PubChem BioAssay AID1789 (The Scripps Research Institute Molecular Screening Center, 2009).
Out of some 290,000 compounds screened, about 2,700 (0.93%) were called active.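 The calls were made as follows: active = inhibition above the screen-wide mean plus 3 SD, computed separately per campaign (cut at about 16% in these data); inactive = the rest.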 Many of the other results were omitted from the sample, so actives are more common in it than they were. Square brackets hold non-standard residues; d marks the D form. Peptide text beside a SMILES is read from it. * marks the point of attachment. PhAc = O=C(Cc1ccccc1)*

Tested on: Heat shock protein HSP 90 (rabbit reticulocyte lysate; luciferase refolding)
Assay: inhibitors of HSP90 chaperone activity – cell lysate, luminescence, primary screen (AID 1789);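 also: 0% = DMSO wells and 100% = 60 µM geldanamycin wells; inhibitors lower the luminescence because luciferase stays unfolded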
Details: 3 h, at 5.6 µM, hits give high values

Compound | inhibition
O=C(NC(=O)N1CCOCC1)c1ccccc1 | 0.55% (inactive)
O=c1oc(/C=C/c2ccccc2)nc2ccccc12 | 21% (active)
CC(=O)Nc1nc(C)c(-c2csc(Nc3ccc(S(N)(=O)=O)cc3)n2)s1 | -0.54% (inactive)
C/C(=N\Nc1nncc2ccccc12)c1ccc(Cl)c([N+](=O)[O-])c1 | 3.18% (inactive)
CN(CCO)c1ccc(/C=N/Nc2nncc3ccccc23)cc1 | 58.9% (active)
CCOC(=O)CNC(=O)c1nn(-c2cccc(OC)c2)c(=O)c2ccccc12 | 20.7% (active)
O=C(c1noc2c1CCCC2)N1CCc2ccccc2C1 | 3.28% (inactive)
O=C(OCc1ccc(-c2ccccc2)cc1)c1cccc(O)c1 | 18.4% (active)
Cc1nc2ccccc2nc(C)c1=NOCc1ccc(Cl)cc1Cl | -1.08% (inactive)
CCOc1cc2ccccc2cc1C(=O)Nc1ccccn1 | -0.82% (inactive)
COc1ccc(-c2cc(C(=O)N3CCN(c4ccc(F)cc4)CC3)no2)cc1 | -0.04% (inactive)
CN(Cc1ccccc1)C(=O)C(=O)c1cn(CC(=O)N2CCCC2)c2ccccc12 | -3.8% (inactive)
O=c1oc2ccccc2cc1-c1csc(Nc2ccc(O)cc2)n1 | -2.38% (inactive)
COCc1nnc(NC(=O)c2ccc3c(c2)OCO3)s1 | -2.47% (inactive)
CCC(=O)Nc1nc(C)c(C(=O)Nc2cccc(Cl)c2)s1 | -0.01% (inactive)
COc1cc(/C=N/NC(=O)c2ccccc2)ccc1OS(=O)(=O)c1ccccc1 | -0.09% (inactive)
Cc1onc(-c2ccccc2)c1C(=O)N1CCN(S(=O)(=O)c2ccccc2C(F)(F)F)CC1 | -1.81% (inactive)
Cc1cccc(C(=O)OC(C)CN2CCN(C)CC2)c1 (stereo not drawn) | 17.2% (active)
O=c1c2ccccc2nc2n1C1(CCCCC1)Cc1ccccc1-2 | 4.03% (inactive)
O=C(Nc1ccc(N2CCOCC2)cc1)c1ccc2c(c1)OCO2 | 4.41% (inactive)
CC(C)c1cc(C(N)=O)c(NC(=O)c2cccc(COc3ccc(Br)cc3)c2)s1 | 6% (inactive)
CCN(CC)CCNc1nc(-c2ccc(OC(F)F)cc2)c(C)s1 | 1.64% (inactive)
COc1ccc(N2CCN(C(=O)C3CCN(C(=O)c4ccccc4Cl)CC3)CC2)cc1 | 1.46% (inactive)
Cc1cccc(NC(=O)c2cccc(C(=O)Nc3cccc(C)c3C)n2)c1C | -2.8% (inactive)

Compound | inhibition
Cc1ccc(C(=O)NN(CCC#N)C2=NS(=O)(=O)c3ccccc32)cc1 | -2.85% (inactive)
CCn1ccnc1CN(C)C(=O)c1ccc2nc(Cc3ccc(OC)cc3)oc2c1 | -0.73% (inactive)
CCOc1ccc(N/C=C/C(=O)c2cc(OC)c(OC)c(OC)c2)cc1 | -0.12% (inactive)
Cn1c(SCC(=O)N2CCCC2)nnc1-c1cccs1 | -5.69% (inactive)
O=C1CCC([N+](=O)[O-])C(c2ccccc2Br)N1 (stereo not drawn) | 78.7% (active)
CC(=O)NS(=O)(=O)c1ccc(N/C(N)=N/c2nc(C)cc(C)n2)cc1 | -3.21% (inactive)
O=C(CSC(=S)N1CCOCC1)c1ccccc1 | 34.1% (active)
O=C(Nc1ccccc1)c1ccc(NC(=O)c2cccs2)cc1 | 1.79% (inactive)
CCN(CCCNC(=O)c1ccc2c(c1)NC(=O)CN2C)c1cccc(C)c1 | 19.6% (active)
COc1ccccc1CN1CCCC(N2CCN(c3ccc(F)cc3)CC2)C1 (stereo not drawn) | -1.44% (inactive)
COc1ccc(/C=N/Nc2nc3ccccc3c(=O)[nH]2)cc1 | 0.73% (inactive)
O=C(/C=C/c1cnc2ccccc2n1)NC1CCCCCC1 | -4.23% (inactive)
COCC(=O)Nc1c(C(=O)N2CCCC2)oc2ccccc12 | -3.81% (inactive)
COC(=O)c1ccc(COc2ccc(C#N)cc2)o1 | -2.93% (inactive)
COc1ccc(C(=O)N[C@H](C(=O)NCc2ccccc2)C(C)C)cc1 | -4.29% (inactive)
Cc1nc(NC(=O)c2cccc(Cl)c2)sc1-c1csc(Nc2cccc(Cl)c2)n1 | 67.3% (active)
COc1ccc(N2CCN(C(=O)c3cn(C)c4ccc(S(=O)(=O)N5CCOCC5)cc4c3=O)CC2)cc1 | -3.81% (inactive)
COc1cc2ccccc2cc1C(=O)Nc1nc(C)c(C(C)=O)s1 | 10.7% (inactive)
O=C(CCCC(=O)N1CCN(c2cccc(Cl)c2)CC1)c1ccccc1 | -3.4% (inactive)
COc1ccccc1CNC(=O)[C@@H]1CCCN1C(=O)[C@@H]1Cc2ccccc2CN1C(=O)OC(C)(C)C | 0.82% (inactive)
COCCCNC(=O)CNC(=O)c1nn(-c2ccc(OC)cc2)c(=O)c2ccccc12 | -1.14% (inactive)
NNC(=O)c1nnn(-c2nonc2N)c1CN1CCCC1 | 2.68% (inactive)
COc1cc2c(C(=O)O)c(C)n(C)c2c2ccccc12 | 1.04% (inactive)
CC(C)C[C@@H](NC(=O)[C@H]1CCCN1C(=O)Cc1ccccc1)C(N)=O (PhAc-[dP]-[dL]-NH2) | -3.77% (inactive)
